Measurements reported in PubChem BioAssay (NCATS).
Results filed as inconclusive are left out. Unmarked numbers belong to inactive results. Calls follow the shape of the dose curve; as a rule, active = well fitted cell-killing curve with a large enough effect; inconclusive = small, poorly fitted or top-dose-only effect; inactive = flat fitted curve, though single readings scatter.

experiment: Cell Viability - LYMP2-002 (AID 977); settings: LYMP2-002 lymphoblastoid cell viability, qHTS; series mostly up to 92.2 µM; activity change, negative = cytotoxic: at the top concentration;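 also: compound exposure lasted 24 h at 37 °C; plate controls were DMSO only for no effect and 92 µM tetraoctylammonium bromide for full effect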
Text: NIH Chemical Genomics Center [NCGC]
NIH Molecular Libraries Screening Centers Network [MLSCN]
National Institutes of Environmental Health Sciences [NIEHS]
National Toxicology Program [NTP]
We have developed a 1536-well cell-based assay for quantitative high throughput screening (qHTS) against a number of cell lines to determine in vitro cytotoxicity of small molecules. This particular assay uses a human lymphoblastoid cell line (LYMP2-002) purchased from Coriell Institute for Medical Research.
NCGC Assay Protocol Summary:
The CellTiter-Glo luminescent cell viability assay (Promega) is a homogeneous method to measure the number of viable cells in culture. The end point readout of this assay is based on quantitation of intracellular ATP, an indicator of metabolic activity, using the luciferase reaction. Luciferase catalyzes the oxidation of beetle Luciferin to oxyluciferin and light in the presence of ATP. The luminescent signal is proportional to amount of ATP present.
Using the CellTiter-Glo luminescent cell viability assay, the amount of cellular ATP was measured in the lymphoblastoid cell line with complete culture medium following compound treatment for 24 hours. The assay was performed in opaque white Kalypsys 1536-well plates. In the screen, tetraoctylammonium bromide was used as positive control. Library compounds were measured for their ability to cause acute toxicity in the cell line, as reflected by a decrease in intracellular ATP levels, in a concentration-dependent manner. […] AC50 values were determined from concentration-response data modeled with the standard Hill equation.
qHTS protocol for CellTiter Glo lymphoblastoid cellular assay
[Step] [Parameter] [Value] [Description]
1. Reagent; 5 uL; 2500 lymphoblastoid cells/well
2. Time; 5 hr; 37 C incubation
4. Controls; 23 nL; Tetraoctylammonium bromide 6.4pM to 92 uM
5. Time; 24 hr; 37 C incubation
6. Reagent; 5 uL; CellTiter Glo reagent
7. Time; 30 min; Room Temperature
8. Detection; Luminescence; Viewlux plate reader
Keywords: cell viability, cytotoxicity, lymphoblastoid cell line, luminescence, NTPHTS, NTPHTS_NCGC, NIEHS, DSSTox, MLSMR, MLSCN, NIH Roadmap, qHTS, NCGC

Point of comparison: c1ccc(Oc2ccccc2)cc1, “activity change, negative = cytotoxic” value 1.1%. Against it:
- C=CCOC(=O)CCCCCCCC — lower, -2.48%
- Cc1cccc2cccnc12 — lower, -3.77%
- Cc1ccccc1C(N)=O — higher, 8.45%
- O=C(Cl)c1cccc([N+](=O)[O-])c1 — lower, -0.029%
- COC(=O)CS — lower, -3.1%
- Cc1c(N)cccc1N — lower, -14.6%
- C/C=C(/C)C#N — lower, -8.61%
- C=Cc1ccccn1 — lower, -4.61%
- O=[N+]([O-])c1ccc(NCCO)c(OCCO)c1 — lower, -0.753%
- CCCCN(CCO)CCCC — lower, -20%
- Cc1ccc2ncccc2c1 — lower, -4.91%
- OC1CCCC1 — lower, -4.56%
- CCc1ccccc1 — higher, 1.76%
- Cc1ccc(C(=O)O)cc1 — lower, -9.82%
- CC(O)COC(C)(C)C (stereo not given) — higher, 10.3%
- CC(C)Nc1ccccc1 — higher, 8.17%
- C=CCCCCCCC=C — higher, 12.9%
- S=C([S-])NCCNC(=S)[S-].[Zn+2] — lower, -6.29%
- O=C(O)c1cc(Cl)cc(Cl)c1 — lower, -14%
- CNC(=O)c1ccccc1 — lower, -15.2%
- NC(N)=S — lower, -3.08%
- CC(=O)C1(C)CC2=C(CCCC2(C)C)CC1C (stereo not given) — higher, 5.33%
- O=C(O)c1ccc(Cl)cc1Cl — higher, 2.88%
- O=C(O[C@@H](C(=O)O)[C@@H](OC(=O)c1ccccc1)C(=O)O)c1ccccc1 — lower, -4.35%
- C=Cc1ccccc1C=C — higher, 4.68%
- O=C(O)c1ccc(Cl)c(Cl)c1 — lower, -5.18%
- CC(C)C=O — higher, 6.65%
- CC(CCl)OC(C)CCl (stereo not given) — higher, 1.12%
- C=CC(=O)OCCCC — lower, -14%
- Cc1cccc(Br)c1 — higher, 16%
- Nc1cc(Cl)c(N)c(Cl)c1 — lower, -17.2%
- CCCC(C)CO (stereo not given) — lower, -2.06%
- CC(C)=CCl — higher, 15.7%
- C[C@@H]1O[C@@H](O[C@@H]2[C@@H](O)[C@H](OCCc3ccc(O)c(O)c3)O[C@H](CO[C@@H]3O[C@H](CO)[C@@H](O)[C@H](O)[C@H]3O)[C@H]2OC(=O)/C=C/c2ccc(O)c(O)c2)[C@H](O)[C@H](O)[C@H]1O — higher, 17.6%
- CCOc1ccc(NC(C)=O)cc1N — higher, 2.79%
- Cc1c(C(=O)O)cccc1[N+](=O)[O-] — lower, -5.02%
- CC(=O)Nc1ccccc1C — higher, 15%
- BrC/C=C/CBr — lower, -21.2%
- O=Nc1ccc(NO)cc1 — lower, -28.5%
